A selection: hits, their analogues and other compounds. The true share with any hit is near 1.2%.
Tb PGK inh = blocks T. brucei phosphoglycerate kinase; PGK/GAPDH coupled, Kinase-Glo luminescence, 60 min; 0.043% of 380,000 active; P07378; AID 602233; Potency, µM (highest dose often 57.5 µM), for the others: at the top dose activity change, negative = inhibition, most hits filed as inhibitors; also: potency is read from the fitted curve at half-maximal effect; nearly all actives have a fitted effect of over 60% in size
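Luminescent ATP detection (Kinase-Glo Plus) follows a 60-minute room-temperature incubation, with wells lacking PGK as controls. Buffer: 100 mM TEA (pH 7.6), 5 mM MgCl2, 0.01% Tween-20. Coupling enzyme GAPDH (100 nM final) supplies unstable 1,3-BPG in-well.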
RGS4 inhibitor = inhibitors of human regulator of G protein signaling 4 | P49798 | Potency, µM (highest dose often 114 µM), inactives show top-dose activity change, negative = inhibition, actives largely listed as inhibitors | Transcreener GDP fluorescence polarization, RGS4-accelerated GTP hydrolysis | 0.039% of 390,000 active; also: potency is read from the fitted curve at half-maximal effect; nearly all actives have a fitted effect of over 75% in size
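MLSMR compounds (23 nl, pin-transferred) preincubated 10 min at room temperature with a 500nM (2x) first reagent, then RGS4 at 900nM (2x) plus Transcreener GDP mix added; fluorescence polarization (620/688 nm) read before and after 90 min at 30 °C.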
KCNH2 3.1 block = inhibitors of human KCNH2 3.1 potassium channel isoform; U2OS KCNH2 3.1, thallium flux FluxOr; stronger effect = lower value; activity change, % (tested at about 1.8 µM); 0.95% of 340,000 active;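 active = maximum activity change below -70%; inconclusive = maximum activity change from -70% to -50%; inactive = maximum activity change above -50%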;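 also: thallium influx rate constant from kinetic fluorescence after stimulation buffer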
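We transduce U2OS cells with the mutant 3.1 virus, culture them overnight, load FluxOr with Red40 quencher for 45 min, then add stimulation buffer and read kinetically for 2 min to derive a normalized rate constant.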
KCNH2 WT inh = inhibitors of human wildtype KCNH2 potassium channel. Q12809. U2OS, BacMam KCNH2, thallium flux FluxOr; stronger effect = lower value. activity change, % at 1.84 µM. 0.37% of 340,000 active. AID 720551;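 active = maximum activity change below -70%; inconclusive = maximum activity change between -70% and -50%; inactive = maximum activity change above -50%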
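U2OS cells transduced with wild-type KCNH2 virus are loaded with FluxOr dye for 45 min, and thallium flux is measured in kinetic reads before and after stimulation buffer. Rate constants are normalized to DMSO controls.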
Pin1 inhibitor = blocks the human prolyl isomerase Pin1 | Pin1 FP peptide displacement, HiFluor488, 10 min | Potency, µM (highest dose often 115 µM), for the others: at the highest dose activity, negative = inhibition, actives largely listed as inhibitors | Q13526 | AID 504891 | 0.009% of 390,000 active; active = well fitted inhibition curve with a large enough effect in the polarisation, with a control signal flat, not every such curve was filed as active; inconclusive = small, poorly fitted or top-dose-only effect, or effect the other way, or a change in a side signal; inactive = no such curve, though single readings can be large or run the other way; the % refers to the polarisation; also: potency is read from the fitted curve at half-maximal effect
GCN5L2 inh = GCN5L2 (KAT2A) acetyltransferase inhibition. Q92830. GCN5L2 HAT assay, ThioGlo1 CoA-SH fluorescence. Potency, µM (highest dose often 58.9 µM), without a hit: at the top dose activity change, negative = inhibition, actives largely listed as inhibitors. 0.21% of 390,000 active. AID 504327; also: potency is read from the fitted curve at half-maximal effect
Target sequence (Q92830 whole entry, looked up): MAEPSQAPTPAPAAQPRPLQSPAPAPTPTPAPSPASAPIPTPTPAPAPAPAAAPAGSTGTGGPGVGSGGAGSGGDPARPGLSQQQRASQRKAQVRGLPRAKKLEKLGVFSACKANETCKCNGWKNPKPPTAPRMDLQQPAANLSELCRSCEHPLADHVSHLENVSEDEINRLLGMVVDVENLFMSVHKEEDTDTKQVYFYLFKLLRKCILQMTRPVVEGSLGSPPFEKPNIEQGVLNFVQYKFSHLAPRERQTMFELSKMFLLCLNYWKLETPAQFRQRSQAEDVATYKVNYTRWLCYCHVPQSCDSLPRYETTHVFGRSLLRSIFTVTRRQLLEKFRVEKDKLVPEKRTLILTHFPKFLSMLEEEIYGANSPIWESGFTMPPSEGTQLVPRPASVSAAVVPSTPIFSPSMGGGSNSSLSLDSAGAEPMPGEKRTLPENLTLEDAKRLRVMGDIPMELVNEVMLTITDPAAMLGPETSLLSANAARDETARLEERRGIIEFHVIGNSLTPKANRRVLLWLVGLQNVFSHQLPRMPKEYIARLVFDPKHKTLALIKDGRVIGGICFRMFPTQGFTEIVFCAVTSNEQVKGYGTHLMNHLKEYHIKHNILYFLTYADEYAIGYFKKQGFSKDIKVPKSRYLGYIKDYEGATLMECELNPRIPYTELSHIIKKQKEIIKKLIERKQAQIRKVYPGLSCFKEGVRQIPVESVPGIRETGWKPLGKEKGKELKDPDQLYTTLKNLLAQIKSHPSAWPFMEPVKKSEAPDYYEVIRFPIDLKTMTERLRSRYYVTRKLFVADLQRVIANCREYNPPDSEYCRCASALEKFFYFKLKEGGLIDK
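GCN5L2 (20 nM) in 50mM HEPES pH 7.5, 0.1mM EDTA, 0.01% Tween-20 preincubated 15 min with compounds at room temperature. Reaction started with H3(1-25) 75uM, acetyl-CoA 70uM, ThioGlo1 50uM; CoA-thiol fluorescence (Ex340/Em540) read at 0 and 20 min.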
The depositor's hits bear a star; i = inactive; ? = inconclusive; . = not tested or not shown; ! = not confirmed by another sample; [ ] = remark or other dose. Unless noted, calls follow the shape of the dose curve; as a rule, active = well fitted curve in the direction sought with a large enough effect; inconclusive = small, poorly fitted or top-dose-only effect, or another doubt; inactive = no such curve, though single readings can be large; an effect the other way counts as inactive or inconclusive. % is scaled to controls: 0 for no effect and ±100 for the full control effect.

SMILES	Tb PGK inh	RGS4 inhibitor	KCNH2 3.1 block	KCNH2 WT inh	Pin1 inhibitor	GCN5L2 inh
COc1ccccc1CNC(=O)c1cccc(NC(=O)N2CCSc3ncccc32)c1	-4%	-19%	.	.	-7%	-5%
Cc1ccc(Nc2cc(C)nc3ncnn23)c(Cl)c1	-2%	1%	2	3	1%	-1%
COc1ccc(NC(=O)NCCCN2CCN(c3ccccc3F)CC2)cc1	5%	-6%	-40	13	-2%	-11%
CCN1CCN(c2oc(COc3ccc(Cl)cc3)nc2C#N)CC1	0%	19%	-83*	22	1%	-9%
CCCS(=O)(=O)c1c(S(=O)(=O)CCC)c2cc(C(C)(C)C)ccn2c1C(=O)c1ccc(C)cc1	i	12%	.	.	1%	-6%
COC(=O)CC(=O)CSc1nc2c(cc1C#N)CCC2	3%	-5%	21	-8	-2%	-10%
Cc1ccc(C(CC(=O)N2CCNCC2)c2ccccc2)c(O)c1C (configuration not stated)	.	24%	-107*	-11	?	-3%
CCNc1nc(C#N)nc2c1ncn2-c1cccc(Cl)c1	.	.	.	.	14%	.
Cc1cc(=O)oc2c3c(cc(OCC(=O)NCC(=O)N[C@H](C(=O)O)C(C)C)c12)OC(C)(C)CC3	1%	8%	17	3	-2%	-18%
O=C(CSc1ccc(-c2ccccn2)nn1)NCc1ccccc1	i	-21%	2	-115*	-9%	-2%
CN1CCN(c2ccccc2NC(=O)c2cc(Br)ccc2Cl)CC1	-3%	7%[11.4 µM]	-87*	-23	-12%	-8%
c1cncc(CSc2nnc3ccc(-c4ccncc4)nn23)c1	-1%	26%[11.4 µM]	25	-79*	-8%	-19%
O=C(NN=C1C2CC3CC(C2)CC1C3)c1ccncc1	7%	37%	3	-183*	2%	-15%
CCCCOc1ccc(CSC2=NCCN2)cc1[N+](=O)[O-]	1%	26%	?	14	9%	-3%
Cc1noc(C)c1-c1ccc2ncnc(NCc3cccn3C)c2c1	.	.	.	.	-5%	.
Cc1ccc(NS(=O)(=O)c2cccc(C(=O)NC3CCN(Cc4ccccc4)CC3)c2)c(C)c1	-1%	3%	-102*	-2	4%	.
Cc1ccc(-c2nnn(CC(=O)N(CC(=O)NC3CCCC3)c3cccc(F)c3)n2)o1	-2%	5%	-6	-6	3%	-5%
Cc1ccccc1OCc1n(CC(=O)OC2CC(C)CCC2C(C)C)c2ccccc2[n+]1C (configuration not stated)	-5%	-28%	-10	-82*!	-1%	-4%
Cc1ccc(C(C)C)c(OC(=O)/C=C/c2ccccc2)c1	i	-32%	-91*	-12	3%	-5%
CCCN(CCC)CCCNC(=S)Nc1ccc2nc(N3CCN(CC)CC3)cc(C)c2c1	i	-7%	14	-6	-1%	1%
COc1ccc(C(=O)c2oc3ccccc3c2NC(=O)COc2ccccc2)cc1	-5%	22%	.	.	-3%	1%
[O-][n+]1ccccc1SSc1cccc[n+]1[O-]	.	.	.	.	.	14µM*
O=c1c2ccccc2sn1-c1ccccc1	-5%	?	-12	-1	-2%	1µM*
C[C@H](CO)N1C[C@H](C)[C@H](CN(C)C(=O)c2cc(-c3ccccc3)on2)OCc2cnnn2CCCC1=O	-8%	.	1	0	.	.
CCN(CC)c1ccc(-n2nc3cc(C)c(NC(=O)c4ccccc4F)cc3n2)cc1	-6%	-2%	.	.	-2%	-2%
Cc1ccc(NC(=O)Cn2c(=O)n(-c3ccc(CC(=O)NCC4CCCO4)cc3)c(=O)c3ccccc32)cc1 (configuration not stated)	4%	3%	.	.	2%	-7%

Screens as filed in PubChem BioAssay.
